In PubChem BioAssay AID504660 (National Center for Advancing Translational Sciences (NCATS), 2011):
Several values for one entry are separate records, joined by “and”; a condition that tells them apart may be missing. Equal values may be shown once. Among all 360,000 compounds or so, about 3,700 (1%) were called active. This is one part of a sample in which actives are shown more often than they occur. Cut-off read from the data, not from the text of the source: active = activation above about 30%; inactive = the rest.

molecular target: D(1A) dopamine receptor (Homo sapiens) (UniProt P21728); experiment: Allosteric Agonists of the Human D1 Dopamine Receptor: qHTS; details: HEK293 T-REx D1 cells, calcium flux, agonist mode; at 2 µM; hits give high values; note: 0% is about no effect
In short: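 Agonism was scored from calcium flux recorded over 180 s (1 read/s) after pintool compound addition, following a 10-cycle baseline. Cells were inducible force-coupled HEK293 TREx D1, plated overnight at 30 C and loaded with no-wash calcium dye.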

D(1A) dopamine receptor (Homo sapiens), sequence (P21728 whole entry, looked up): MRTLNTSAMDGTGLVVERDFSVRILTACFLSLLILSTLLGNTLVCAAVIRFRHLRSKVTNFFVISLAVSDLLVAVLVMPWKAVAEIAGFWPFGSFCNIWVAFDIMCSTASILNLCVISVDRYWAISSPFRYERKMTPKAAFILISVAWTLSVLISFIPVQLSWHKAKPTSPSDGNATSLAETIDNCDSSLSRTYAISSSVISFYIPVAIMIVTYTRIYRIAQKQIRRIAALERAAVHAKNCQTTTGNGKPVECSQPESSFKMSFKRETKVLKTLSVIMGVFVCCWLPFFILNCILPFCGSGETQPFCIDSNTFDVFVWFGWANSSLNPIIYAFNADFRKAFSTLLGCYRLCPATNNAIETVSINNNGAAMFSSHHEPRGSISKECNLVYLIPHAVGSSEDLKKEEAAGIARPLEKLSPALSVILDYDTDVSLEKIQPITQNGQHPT

| Structure (SMILES) | activation |
| --- | --- |
| Cc1ccc2sc(N(Cc3cccnc3)C(=O)C3COc4ccccc4O3)nc2c1C (centres undefined) | 20.1% (inactive) |
| CN(C)CCCn1c(SCc2ccc(Cl)cc2)nnc1-c1ccncc1 | 0.237% (inactive) |
| CCOc1cccc(C(=O)Nc2nnc(S(=O)(=O)N(C)c3ccc(C)cc3)s2)c1 | -0.514% (inactive) |
| CC1CCN(S(=O)(=O)c2ccc3c(c2)N(CC(=O)NCCc2ccccc2)C(=O)CO3)CC1 | 1.33% (inactive) |
| CCOc1ccc(CNC(=O)c2ccc(CS(=O)c3ccccc3)o2)cc1 (centres undefined) | 0.22% (inactive) |
| O=C(CCc1ccccc1)Nc1ncc([N+](=O)[O-])s1 | 30.3% (active) |
| Cc1cccc(NC(=O)Cn2c(C(F)(F)F)nc3ccccc32)c1C | 2.74% (inactive) |
| O=C(Nc1ccc(F)cc1F)c1cnn(-c2ccc(F)cc2)c1-n1cccc1 | 2.54% (inactive) |
| Cc1cccc(NC(=O)C2CCN(S(=O)(=O)c3c(C)noc3/C=C/c3ccco3)CC2)c1 | 1.4% (inactive) |
| CCOc1ccc(C(O)Cn2c(=N)n(CCN3CCCCC3)c3ccccc32)cc1 (centres undefined) | 0.859% (inactive) |
| Cc1ccc(Cn2ncc3c4sc(C)cc4n(C)c3c2=O)c(C)c1 | 3.45% (inactive) |
| CCOc1ccccc1CNC(=O)c1ccc2c(c1)nc1n2CCC(C)C1 (centres undefined) | -0.796% (inactive) |
| O=C(O)CCS(=O)(=O)c1ccc(-c2ccccc2)cc1 | -0.731% (inactive) |
| Cc1sc(C2C(C#N)=C(N)N(c3cccc(Cl)c3)C3=C2C(=O)CCC3)cc1CN1CCOCC1 (centres undefined) | -0.583% (inactive) |
| CC(=O)c1ccc(NC(=O)CSc2nnc(NC(=O)Nc3ccccc3)s2)cc1 | 2.71% (inactive) |
| CCOc1ccc(NC(=O)CC2C(=O)N(c3cccc(OC)c3)C(=O)N2C2CCCCC2)cc1 (centres undefined) | 2.76% (inactive) |
| CCOC(=O)c1c(C)oc2nc(C)nc(N3CCN(c4ccc(OC)cc4)CC3)c12 | 0.866% (inactive) |
| O=C(O)c1c(CNCc2cccc(F)c2)c2ccccc2n1Cc1ccccc1 | -1.09% (inactive) |
| O=C(CNC(=O)c1ccc(Br)o1)NCC1CCCO1 (centres undefined) | 0.969% (inactive) |
| CCCCNC(=O)c1c[nH]c2ccc(S(=O)(=O)Nc3ccc(OCC)cc3)cc2c1=O | 5.78% (inactive) |
| COc1cc(C(=S)NCc2ccccc2)cc(Br)c1O | 1.7% (inactive) |
| COc1ccc(C2(C)NC(=O)N(CC(=O)c3ccc4c(c3)OCO4)C2=O)cc1 (centres undefined) | 38.5% (active) |
| COCCCNC(=O)c1ccc(NC(=O)c2nsc3ccccc23)cc1 | -0.261% (inactive) |

| Structure (SMILES) | activation |
| --- | --- |
| CCn1cc(C(=O)NCc2ccc(C)cc2)c(=O)c2cc(S(=O)(=O)N3CCc4ccccc4C3)ccc21 | -1.37% (inactive) |
| COCCNc1nc(N)c([N+](=O)[O-])c(N2CCCCCC2)n1 | 2.99% (inactive) |
| O=C(NCCCO)c1nn(-c2ccc(Cl)cc2)nc1CO | -0.511% (inactive) |
| CCCn1c2ccccc2c2cnn(CC(=O)NCCCN3CCCCC3CC)c(=O)c21 (centres undefined) | 2.1% (inactive) and -0.646% (inactive) |
| CCC(=O)c1ccc(OCC(=O)N(CC)CC2COc3ccccc3O2)cc1 (centres undefined) | 3.24% (inactive) |
| CCOC(=O)c1c(C)[nH]c(CCC(=O)Nc2ccc(OC)c(OC)c2)c1C | -0.109% (inactive) |
| Cc1ccc(C(=O)N/C(=C/c2ccco2)C(=O)NCCc2c[nH]c3ccccc23)cc1C | 2.88% (inactive) |
| COc1ccccc1NC(=O)c1sc2nc(C)c(C(=O)Nc3ccc(Cl)cc3)c(-c3ccc(Br)cc3)c2c1N | 48.4% (active) |
| Cc1cc(S(=O)(=O)c2cc3ccc(O)c(C)c3oc2=O)ccc1F | 56.6% (active) |
| COc1cccc(CN(C)CC(O)COC(c2ccccc2)c2ccccc2C)c1 (centres undefined) | 5.2% (inactive) |
| CC(NC(=S)Nc1ccc(OC(F)F)cc1)c1ccc(F)cc1 (centres undefined) | 41.7% (active) |
| O=C(O)CCC(=O)Nc1ccc(N2CCOCC2)cc1 | 4.21% (inactive) |
| O=C(CSc1oc(-c2ccco2)nc1S(=O)(=O)c1ccccc1)c1ccc(Cl)cc1 | 5.58% (inactive) |
| COc1ccc(OC)c(NC(=O)CSC2=Nc3ccccc3C3=NC(CC(=O)NCc4ccc(F)cc4)C(=O)N23)c1 (centres undefined) | -0.058% (inactive) |
| CCOc1ccccc1NC(=O)C1CCCN(S(=O)(=O)c2cn(C)cn2)C1 (centres undefined) | -2.08% (inactive) |
| Cc1c(NC(=O)c2cc(=O)c3ccccc3o2)c(=O)n(-c2ccccc2)n1C | -0.0323% (inactive) |
| O=C(NC1CCN(Cc2ccccc2)CC1)c1cc(Br)c(Br)[nH]1 | 7.63% (inactive) |
| CCn1cc(CN2CCC(C(=O)Nc3cccc(-c4cccc(Cl)c4)c3)CC2)cn1 | 10.6% (inactive) |
| CCOC(=O)/C(C#N)=C/c1ccc(N2CCCCC2)cc1 | 68.9% (active) |
| COc1ccc(N(CC(=O)NCCc2ccc(Cl)cc2)S(=O)(=O)c2c(C)nn(C)c2C)cc1 | 0.495% (inactive) |
| COc1ccc(Cn2ccn(CC(=O)Nc3cc(C)ccc3C)c(=O)c2=O)cc1 | 18.9% (inactive) |
| O=C(C1CCC(Cn2c(=O)c3sccc3n(Cc3ccccc3F)c2=O)CC1)N1CCCCC1 (centres undefined) | 1.57% (inactive) |
| Cc1ccc2nc(COc3cccc(NC(=O)c4ccccc4Cl)c3)cc(=O)n2c1 | 0.0743% (inactive) |

| Structure (SMILES) | activation |
| --- | --- |
| Cc1ccc(C(=O)NC2CCN(C#N)CC2)cc1 | -0.099% (inactive) |
| CC(=O)N1c2ccccc2N(Cc2ccc([N+](=O)[O-])cc2)C(=O)C1(C)C | 2.19% (inactive) |
| CCCn1c2ccccc2c2cnn(CC(=O)NCC3CCN(Cc4ccc(C)cc4)CC3)c(=O)c21 | 32% (active) |
| O=C(Cc1ccc(Cl)cc1)NC(=S)Nc1ccccc1O | 35.4% (active) |
| COc1ccccc1N1CCN(C(CNC(=O)C(=O)NCc2ccc(C)cc2)c2cccnc2)CC1 (centres undefined) | 3.64% (inactive) |
| COC(=O)c1ccc(NC(=O)c2cc(S(=O)(=O)N3CCC(C)CC3)cn2C)cc1 | 6.51% (inactive) |
| COc1cc(CNC2CCCC2)c(Br)cc1OCc1ccccc1 | 42.3% (active) |
| Fc1cccc(-n2ncc3c2ncn2nc(-c4ccccc4Cl)nc32)c1 | -0.538% (inactive) |
| COCc1nc2ccccc2n1Cc1ccccc1Br | 30.7% (active) |
| COc1ccccc1Cc1nc2ccccc2nc1SCC(=O)N1CCCc2ccccc21 | 0.349% (inactive) |
| CCOC(=O)c1ccc(N2C(=O)c3n[nH]c(C)c3C2c2ccc(O)c(OC)c2)cc1 (centres undefined) | 0.253% (inactive) |
| c1ccc(COc2ccccc2CNCc2cccnc2)cc1 | 34.6% (active) |
| O=C(Nc1cc(Cl)cc(Cl)c1)c1ccc2c(c1)N(Cc1cccc(Cl)c1)C(=O)c1ccccc1S2=O (centres undefined) | 6.19% (inactive) |
| CCc1nnc(SCc2nc(-c3cccc(C)c3)oc2C)c2cc3sc(C)cc3n12 | 1.16% (inactive) |
| CCOC(=O)c1ccc(NC(=O)CCS(=O)(=O)c2ccc(C)cc2)cc1 | 1.55% (inactive) |
| Cc1cc(C(=O)NNC(=S)Nc2ccccc2C)cs1 | 2.41% (inactive) |
| COc1ccc(Cl)cc1NC(=O)CSc1nc(=O)[nH]c2c1CCCC2 | 6.85% (inactive) |
| Cc1c(NC(=S)NCc2ccc(F)cc2)cccc1[N+](=O)[O-] | 31.7% (active) |
| CCC(=O)N1CCc2cc(Br)cc(S(=O)(=O)Nc3ccc(C)cc3C)c21 | 0.918% (inactive) |
| CCCn1c(NCc2ccc(N(CC)CC)cc2)nc2ccccc21 | 15.4% (inactive) |
| Cc1ccccc1CNC(=O)C(=O)NCC(c1cccs1)S(=O)(=O)c1cccs1 (centres undefined) | 25.2% (inactive) |
| CCn1c(=O)c(=O)n(CC)c2cc(N3CCCCC3)c(NC(=O)c3cccc(F)c3)cc21 | -0.479% (inactive) |
| COc1ccc(CN2CCN(Cc3ccc(OC)c(OC)c3OC)CC2)cc1 | 1.73% (inactive) |

| Structure (SMILES) | activation |
| --- | --- |
| CN(Cc1ccccc1)CC(O)COc1ccc(CNCc2cc3ccccc3s2)cc1 (centres undefined) | 36.8% (active) |
| Cc1cccc(-n2c(C)cc(/C=N\NC(=O)c3cccs3)c2C)c1 | 36.3% (active) |
| O=C(Nc1ccc(O)c(-c2nc3ccccc3o2)c1)c1ccc(-c2cccc(Cl)c2)o1 | 0.486% (inactive) |
| Cc1c(Cl)cccc1NC(=O)C(=O)NCCc1csc2nc(-c3ccccc3F)nn12 | 8.86% (inactive) |
| CCCC12CN3CC(C)(CN(C1)C3c1ccccc1Cl)C2=O (centres undefined) | -0.996% (inactive) |
| COc1ccc(-c2onc3ccc(C(C)=O)cc23)cc1 | 68% (active) |
| O=S(=O)(NCC1CC1)c1ccc(F)c(Cl)c1 | 0.965% (inactive) |
| O=C(c1ccc(Cl)cc1)n1cnc2ccccc21 | 1.83% (inactive) |
| Cc1ccc(NC(=O)C2CCCN2S(=O)(=O)c2cccc3cccnc23)c(C)c1 (centres undefined) | -0.331% (inactive) and 2.62% (inactive) |
| CCc1nc2ccc(C(=O)N3CCN(c4cc(Cl)ccc4C)CC3)cc2nc1CC | 5.95% (inactive) |
| CCc1nc(-c2cc(S(=O)(=O)N3CCN(c4ccc(OC)cc4)CC3)ccc2OC)no1 | 4.75% (inactive) |
| COc1ccc(C(=O)NCCCN2CCOCC2)cc1Br | 5.3% (inactive) |
| CCc1ccc2nc(N(CCCN(C)C)C(=O)c3ccc4c(c3)OCCO4)sc2c1 | 53.9% (active) |
| COc1cc(-c2cc3n(C)c(C)c(CCC(=O)Nc4ccc(F)cc4)c(=O)n3n2)cc(OC)c1OC | 0.314% (inactive) |
| CCOc1ccc(Nc2oc(/C=C/c3ccc(F)cc3)nc2C#N)cc1 | -0.316% (inactive) |
| CCOc1ccc(-c2cc(C)n3nc(C(=O)Nc4ccc(C)c(C)c4)cc3n2)cc1 | 0.877% (inactive) |
| CCOC(=O)c1ccc(CSc2nnc3cc(C)c4ccccc4n23)cc1 | 4.34% (inactive) |
| Oc1ccc(Cl)cc1C1C=C(c2ccc3c(c2)OCO3)NC(c2c(F)cccc2Cl)N1 (centres undefined) | 21.1% (inactive) |
| COc1cccc(C(=O)NNC(=O)/C=C/c2ccccc2)c1 | 1.13% (inactive) |
| COCc1cc(C)nc(SCC(=O)Nc2cccc(C)c2)c1C#N | 1.7% (inactive) |
